Shown are actives, neighbours in structure and some others; about 27% of the full set was active somewhere.
CYP2C19 act: increases human CYP2C19 enzyme activity | 96,000 tested, under 10 active | AID 1025 | activation factor at 5 µM | recombinant CYP2C19, luciferin-H EGE luminescence; active compounds read high; 0 = fully inhibited enzyme, 1 = untreated enzyme | P33261;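 active means activation factor of at least 2 at 5 µM in the primary screen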
EphB4 ephrin blk: EphB4-ephrin-B2 interaction antagonism; P54760; EphB4 LBD / TNYL-RAW-Alexa532 peptide, fluorescence polarization; inhibition, % at 7 µM; actives 0.15% (n = 97,000); AID 720;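 active means inhibition above the screen-wide mean inhibition plus 3 SD, cut at about 15% in these data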
CYP2C19 inh: inhibitors of human CYP2C19; P33261; CYP2C19 Supersomes, luciferin-H EGE luminescence, 30 min; inhibition, % at 5 µM; actives 21% (n = 96,000);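 active means CYP2C19 inhibition above a set limit at 5 µM in the primary screen, cut at about 50% in these data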
CYP2C9 activ: activators of human CYP2C9. AID 1024. P11712. actives 1.4% (n = 96,000). recombinant CYP2C9, luciferin-H conversion, luminescence; active compounds read high; factor 1 = untreated enzyme, 0 = blocked. activation factor at 5 µM;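 active means activation factor of 2 or more for CYP2C9 at a 5 µM dose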
CYP2C9 inhib: inhibitors of human CYP2C9; P11712; CYP2C9 Supersomes, luciferin-H conversion, luminescence; inhibition, % at 5 µM; actives 20% (n = 96,000);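 active means blocking of liver enzyme CYP2C9 beyond about 50% at 5 µM, limit read from the data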
Of the large screens only hits and unclear results are named; the others gave an inactive call.

O=c1oc(-c2cc3ccccc3o2)nc2sc3c(c12)CCCC3	none
Cc1cc(C)n(-c2nc3ccccc3c(=O)n2OC2CCCCC2)n1	CYP2C19 inh 68.5, CYP2C9 inhib 52.5
CCOC(=O)c1cnn(-c2ncnc3sc4c(c23)CCC4)c1N	none
CC(=O)c1cc(-c2ccccc2)n(CCC(=O)NCc2cccs2)c1C	CYP2C19 inh 73, CYP2C9 inhib 54
Cc1ccc(-n2nc(-c3cccs3)cc2C(=O)NCC2CCCO2)c(C)c1 (stereo not drawn)	CYP2C19 inh 64.8, CYP2C9 inhib 89.8
Cc1cc(NC(=O)CCCN2C(=O)c3cccnc3C2=O)no1	none
Cc1ccc(-c2cc(-c3ccc(F)cc3)nc(N)c2C#N)o1	CYP2C9 inhib 52
Cc1cccc(C)c1NC(=O)C(c1ccc([N+](=O)[O-])cc1)N1CCCCC1 (stereo not drawn)	none
Cc1ccccc1-n1c(Cn2c(=O)sc3ccccc32)nnc1SCC(=O)NCC1CCCO1 (stereo not drawn)	CYP2C9 inhib 50
c1ccc(CN2CCN(c3nc(NCc4ccco4)c4ccccc4n3)CC2)cc1	CYP2C19 inh 51, CYP2C9 inhib 66
COc1ccc(NC(=O)Nc2nnc(-c3ccccc3SCc3ccccc3)s2)cc1	none
Cc1nnc(Nc2ccc3c(c2)OCO3)c2ccccc12	none
CC(=O)c1cccc(NC(=O)CCNS(=O)(=O)c2cccc(C(C)=O)c2)c1	none
CCOC(=O)N1CCC(NC(=O)c2ccc3c(c2)sc2nc(-c4ccc(OC)cc4)cn23)CC1	none
CC1CCN(C(=O)c2ccccc2NC(=O)c2cccc(S(=O)(=O)N3CCOCC3)c2)CC1	none (no result: EphB4 ephrin blk)
CCN(CC)CCOC(=O)c1cccc(OC)c1	none
O=C(NCc1ccccn1)c1n[nH]c2ccccc12	none
COc1cccc(-c2nnc(NC(=O)c3ccc(S(=O)(=O)N4CCOCC4)cc3)o2)c1	none
COc1ccccc1N(C(C)=O)C1SC(=O)N(c2ccccc2)C1=O (stereo not drawn)	CYP2C19 inh 54
COCCNC(=O)c1cc2oc3ccccc3c2n1C	CYP2C19 inh 90.4, CYP2C9 inhib 79.4
COC(=O)c1cc(S(=O)(=O)N2CCC(C)CC2)ccc1F	CYP2C19 inh 88
COc1cc2nc(CN(CCC(C)C)Cc3nc4cc(OC)c(OC)cc4c(=O)[nH]3)[nH]c(=O)c2cc1OC	CYP2C9 inhib 55.9
COc1ccc(NC(=O)Cn2nnc(-c3ccc(CN4CCOCC4)cc3)n2)c(OC)c1	none
CC(NC(=O)NCCCn1ccnc1)(C(F)(F)F)C(F)(F)F	CYP2C19 inh 91, CYP2C9 inhib 68
O=C(CN(C(=O)CCC(=O)Nc1ccccn1)c1ccc2c(c1)OCO2)NCc1ccco1	none
Cc1cccc(N2CCN(C(=O)c3cn(C)c(=O)c4c3c3ccccc3n4C)CC2)c1C	CYP2C9 inhib 70.5
CCCCCC(=O)NC(=S)NNC(=O)CC	none
CCCCCn1c(N2CCN(Cc3ccccc3)CC2)nc2c1c(=O)[nH]c(=O)n2C	CYP2C19 inh 61.0
CN(C1CCCCC1)S(=O)(=O)c1ccc(Cl)c(C(=O)O)c1	none (no result: EphB4 ephrin blk)
CC(C)(C)C1CCc2onc(C(=O)N3CCOCC3)c2C1 (stereo not drawn)	none (no result: EphB4 ephrin blk)
CC1CCCCN1CC(=O)Nc1sccc1C#N (stereo not drawn)	none
Cc1cc(NC(=O)CCC(=O)N(CC2CCCO2)C(C(=O)NC2CCCC2)c2ccccc2C)no1 (stereo not drawn)	none (no result: CYP2C19 act, CYP2C19 inh, CYP2C9 activ, CYP2C9 inhib)
CC1(C)CC(=O)C2=C(C1)OC(/N=C/N1CCOCC1)=C(C#N)C2c1ccccc1 (stereo not drawn)	CYP2C9 inhib 65.4
C=CCn1c(CSc2nc3ccccc3s2)nnc1SCC(=O)NCc1cccnc1	none (no result: CYP2C19 act, CYP2C19 inh, CYP2C9 activ, CYP2C9 inhib)
CCCCCC(C)n1[nH]c(=O)c2c(C)cc(C)nc21 (stereo not drawn)	CYP2C19 inh 97.9, CYP2C9 inhib 65.6
CCC(=O)N1CCN(c2nc3ccccc3s2)CC1	none
CCN(CC)c1ncnc2ccc(Br)cc12	none
CCOC(=O)c1c(NC(=O)CSc2nnc(C)s2)sc2c1CCC(C)C2 (stereo not drawn)	none (no result: CYP2C19 act, CYP2C19 inh, CYP2C9 activ, CYP2C9 inhib)
CC1=C(C#N)C(Nc2cccc(C)n2)(C(F)(F)F)C(=O)N1 (stereo not drawn)	CYP2C19 inh 75
c1ccc(CSc2nnc(-c3ccccn3)n2-c2ccccc2)cc1	CYP2C9 inhib 99.1
CCCCn1c(NC(C)CC)nc2c1c(=O)[nH]c(=O)n2C (stereo not drawn)	CYP2C9 inhib 53.3
CSc1ccc(Cl)c(C(=O)OCC(=O)NCC(C)C)c1	CYP2C19 inh 66.2
O=C(CN1CCN(c2ccc(F)cc2)CC1)Nc1cc(C(F)(F)F)ccc1Cl	none
CCn1c(SCC(=O)N2CCCc3ccccc32)nnc1-c1cccs1	none
CC(=O)c1c(N(C)C)ccnc1C(F)(F)F	none (no result: EphB4 ephrin blk)
Cc1cccc(NC(=O)CSc2nc3ccc(NC(=O)CSc4nnnn4-c4ccccc4)cc3s2)c1C	CYP2C9 inhib 68
COC(=O)c1cc(NCc2ccc3c(c2)OCO3)ccc1N1CCOCC1	CYP2C19 inh 76.8, CYP2C9 inhib 52.1
CSc1ccc(C2Nc3ccccc3-c3cc(C)nn32)cc1 (stereo not drawn)	CYP2C19 inh 50.1
CC(C)C(=O)c1cn(CC(=O)N2CCCc3ccccc32)c2ccccc12	CYP2C9 inhib 74
COc1ccccc1-n1c(=O)[nH]c2c(C(N)=O)nc(CC(C)C)nc21	none
Cc1cc(C)cc(NC(=S)NC2CC3CCC(C2)N3Cc2ccco2)c1 (stereo not drawn)	none
CCOc1ccc(N(CC(=O)NC2CCCC2)C(=O)CSc2nnc(COc3ccccc3)o2)cc1	CYP2C9 inhib 58
CCc1ccc(-n2c(SCc3c(C)noc3C)nnc2-c2ccncc2)cc1	CYP2C19 inh 73, CYP2C9 inhib 58
COCCN(C(=O)CN1CCc2ccccc2C1)c1c(N)n(Cc2ccccc2)c(=O)[nH]c1=O	none
CCOC(=O)N1CCN(C(=O)c2ccc3c(c2)sc2nc(-c4ccccc4)cn23)CC1	CYP2C9 inhib 57.3
O=C(NCc1cccs1)[C@@H]1CSC2c3ccccc3C(=O)N21 (stereo partly drawn)	CYP2C19 inh 75, CYP2C9 inhib 72
Cc1ccc(S(=O)(=O)N2CCSC2c2ccco2)cc1 (stereo not drawn)	CYP2C19 inh 96
CC(=O)Nc1ccc(NC(=O)Cn2c(-c3ccc(F)cc3)cnc2SCC(=O)Nc2c(C)cccc2C)cc1	none
Clc1ccc(OCc2nn3c(C4CCCCC4)nnc3s2)cc1	CYP2C9 inhib 90
CC1CCN(c2nc(-c3ccccc3)c(C#N)c(=O)[nH]2)CC1	none (no result: EphB4 ephrin blk)
Cc1ccc(C(=O)C(NC(=O)c2ccco2)Nc2sc3c(c2C(N)=O)CCCC3)cc1 (stereo not drawn)	none (no result: CYP2C19 act, CYP2C19 inh, CYP2C9 activ, CYP2C9 inhib)
CC(C)C[C@H](NC(=O)OC(C)(C)C)C(=O)N/N=C/C1=Cc2ccccc2OC1C (stereo partly drawn)	none
O=C(CN1CCN(c2ccc(F)cc2)CC1)N1CCC(Cc2ccccc2)CC1	CYP2C19 inh 54, CYP2C9 inhib 69
O=C(Nc1cccnc1)c1ccc(COc2cc(Cl)ccc2Cl)o1	CYP2C19 inh 73.9, CYP2C9 inhib 60.2
COc1ccccc1N1CCN(C(c2cccs2)c2nnnn2C2CCCC2)CC1 (stereo not drawn)	CYP2C19 inh 93.9, CYP2C9 inhib 88.2

Compound activity deposited in PubChem by several laboratories.
